From article PMC4336329 (PLoS ONE, 2015)
Hit rate of the full screen: of about 310,000 compounds, about 14,000 (4.5%) showed an effect of 50% or more. The effect is printed as a negative number. The full list was thinned out, with strong results kept by preference.

Each compound was assayed against human ether-à-go-go-related gene (hERG) potassium channel (human, UniProt Q12809) (assay: primary screen, population patch clamp on CHO cells stably expressing hERG; higher = less effect of the substance).
Chain of human ether-à-go-go-related gene (hERG) potassium channel (Q12809 whole entry, looked up): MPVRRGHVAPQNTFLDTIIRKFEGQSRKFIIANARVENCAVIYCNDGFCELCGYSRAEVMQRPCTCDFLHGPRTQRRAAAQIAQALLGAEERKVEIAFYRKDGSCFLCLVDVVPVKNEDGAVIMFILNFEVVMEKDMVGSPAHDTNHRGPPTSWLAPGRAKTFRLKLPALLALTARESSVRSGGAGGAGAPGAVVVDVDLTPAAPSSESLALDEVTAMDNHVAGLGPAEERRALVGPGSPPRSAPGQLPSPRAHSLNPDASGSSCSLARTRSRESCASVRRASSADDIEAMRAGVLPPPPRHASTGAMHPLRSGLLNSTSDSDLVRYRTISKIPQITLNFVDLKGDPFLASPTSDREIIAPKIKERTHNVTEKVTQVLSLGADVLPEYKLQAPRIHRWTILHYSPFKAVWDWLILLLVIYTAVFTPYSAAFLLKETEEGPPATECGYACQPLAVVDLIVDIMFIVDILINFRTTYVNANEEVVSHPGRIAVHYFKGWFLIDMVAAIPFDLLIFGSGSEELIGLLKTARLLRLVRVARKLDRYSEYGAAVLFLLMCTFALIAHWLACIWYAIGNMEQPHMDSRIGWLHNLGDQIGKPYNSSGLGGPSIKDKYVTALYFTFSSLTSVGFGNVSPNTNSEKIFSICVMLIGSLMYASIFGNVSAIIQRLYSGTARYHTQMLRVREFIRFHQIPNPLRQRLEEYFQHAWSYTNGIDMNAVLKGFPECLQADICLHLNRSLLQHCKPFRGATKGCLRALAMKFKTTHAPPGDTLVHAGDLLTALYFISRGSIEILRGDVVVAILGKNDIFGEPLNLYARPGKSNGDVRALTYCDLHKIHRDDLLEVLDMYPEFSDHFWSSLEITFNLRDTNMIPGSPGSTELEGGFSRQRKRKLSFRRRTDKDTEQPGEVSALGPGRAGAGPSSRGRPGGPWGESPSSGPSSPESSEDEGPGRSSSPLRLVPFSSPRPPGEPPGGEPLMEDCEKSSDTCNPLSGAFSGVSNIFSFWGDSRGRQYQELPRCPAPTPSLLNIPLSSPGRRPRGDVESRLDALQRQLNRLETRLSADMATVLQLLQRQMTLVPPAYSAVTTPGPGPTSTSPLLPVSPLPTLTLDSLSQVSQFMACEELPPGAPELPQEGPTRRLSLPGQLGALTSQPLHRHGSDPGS
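Also: peak tail current of the secondary pulse compared with the same well before compound.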

Row | Compound | hERG current change (%, negative = inhibition) at 10uM [%]
1 | Cc1ccc2[nH]c3c(=O)n(CC(=O)NCCCN(C)Cc4ccccc4)ncc3c2c1 | -31.6
2 | CC(=O)c1c(O)cc(C)oc1=O | 25.5
3 | COc1ccc(Nc2cnn(-c3nc4ccccc4s3)c(=O)c2Cl)cc1 | -3.58
4 | O=C(CN1C(=O)NC2(CCCCC2)C1=O)Nc1cc(C(F)(F)F)ccc1N1CCCCC1 | -1.7
5 | Cc1cccc(N2C(=O)NC(=O)/C(=C\c3cc(C)n(-c4sc5c(c4C#N)CCCC5)c3C)C2=O)c1C | 4.35
6 | COc1ccc(S(=O)(=O)NCc2ccco2)c2ccccc12 | -9.68
7 | COc1ccc(CN2CCC(n3nccc3NC(=O)c3cccc(F)c3)CC2)cc1O | -80.4
8 | CCOc1cc(/C=N/NC(N)=O)cc(Br)c1OCc1ccccc1 | 3.4
9 | Cc1cccc(C)c1NC(=O)NCCCN1CCN(c2ccccc2)CC1 | -41.1
10 | CC(C)C[C@@H](C(=O)NC1CCN(Cc2ccccc2)CC1)N1C(=O)N2CCc3c([nH]c4ccccc34)[C@@]2(C)C1=O | -53.2
11 | CC(C)N(CCNC(=O)c1ccc(CS(=O)(=O)c2c(Cl)cccc2Cl)o1)Cc1ccccc1 | -70.6
12 | COc1cccc(CNC(=O)C2CSC3(C)CCC(=O)N23)c1 (centres unmarked) | 6.82
13 | CN(C)CCCN(C(=O)CCc1ccccc1)c1nc2ccc(F)cc2s1.Cl | -70.1
14 | CCN(Cc1ccncc1)Cc1ccc(OC)c(OC)c1.O=C(O)C(=O)O | -6.49
15 | CCC(C)c1ccc(OCCN2CCCC2)cc1 (centres unmarked) | -15.4
16 | C=CCNc1nc(Nc2ccc([N+](=O)[O-])cc2)nc(N2CCCC2)n1 | -23.8
17 | Cc1ccc(S(=O)(=O)Nc2ccc(S(=O)(=O)Nc3cc(C)nc(C)n3)cc2)cc1 | 23.3
18 | Cc1cccn2c(=O)c3cc(C(=O)NC4CCCCC4)n(C)c3nc12 | 12.5
19 | CCOC(=O)Cn1c(=O)oc2cc(S(=O)(=O)N3CCc4ccccc43)ccc21 | -2.03
20 | CCCc1[nH]nc2c1C(Cc1ccccc1)C(C#N)=C(N)O2 (centres unmarked) | 0.432
21 | COc1ccc(C)cc1Nc1n[n+](-c2ccccc2)c(-c2cccc(Cl)c2Cl)s1.[Cl-] | 10
22 | COc1cccc(OCC(O)CN2CCOCC2)c1.Cl (centres unmarked) | 18.7

Row | Compound | hERG current change (%, negative = inhibition) at 10uM [%]
23 | CCCCCOC(=O)C1=C(C)NC(=O)NC1c1ccc(N(C)C)cc1 (centres unmarked) | 12.5
24 | O=C(NC(=S)NCc1ccccc1)c1ccc(Br)o1 | -7.42
25 | c1ccc(-c2csc3nnc(SCc4ccc5c(c4)OCO5)n23)cc1 | -71.4
26 | Cc1nnc(NC(=O)CC(CN(C)S(=O)(=O)c2ccccc2)c2ccccc2)s1 (centres unmarked) | -18.7
27 | CC(C)Cn1c(N)c(C(=O)COC(=O)c2cc(C(F)(F)F)nc3ccccc23)c(=O)n(C)c1=O | 0.872
28 | O=C(Nc1ccc(F)cc1)C(c1ccccc1)N1CCN(CC(=O)N2CCOCC2)CC1 (centres unmarked) | -52.1
29 | CC(C)N(CCCNC(=O)c1nn(C)c2c1CS(=O)(=O)c1ccccc1-2)Cc1ccccc1 | -34.5
30 | COc1cccc(CN2CCN(Cc3cccc(Oc4ccccc4)c3)CC2)c1OC.O=C(O)C(=O)O | -21.7
31 | CC(C)c1ccc(/C=C2\SC(=S)N(CCC(=O)N3CCCCC3CCO)C2=O)cc1 (centres unmarked) | 20.3
32 | OCCC1CN(Cc2cnn(-c3ccc(F)cc3)c2)CCN1Cc1ccsc1 (centres unmarked) | -65.7
33 | CCOc1cccc(=O)c2c(C)n(Cc3ccco3)c(C)c12 | -11.5
34 | Cc1cc(-c2ccccc2)nc2cc(C(=O)NCCCn3ccnc3)nn12 | -22.2
35 | COc1ccc(CNC(=O)N2CCN(c3ccc(F)cc3)CC2)cc1 | -6.24
36 | CN1CCc2c(n(CC(O)CN(CCO)CCO)c3ccccc23)C1=O.Cl (centres unmarked) | 6.94
37 | CN1CCN(CC(=O)NN(Cc2ccccc2)c2ccccc2)CC1.O=C(O)C(=O)O | -14.2
38 | O=C(NCc1cccnc1)C1CCC(CNS(=O)(=O)c2cccc3nsnc23)CC1 (centres unmarked) | -9.63
39 | O=C(O)c1cc(-c2ccc(Cl)cc2)n(-c2ccc(Cl)cc2)n1 | 38.2
40 | O=C(NCc1ccc(F)cc1)C(C(=O)NCc1ccc(F)cc1)c1ncc(C(F)(F)F)cc1Cl | 1.56
41 | O=C(NCc1nnc(SCC(=O)N2CCCC2)o1)c1ccco1 | -7.2
42 | CCc1cc(=O)oc2c(C)c(O)c(CN3CCCCC3)cc12 | -0.833
43 | Cc1occc1-c1nnc(SCC(=O)NCCc2ccccc2)n1C(C)c1ccccc1 (centres unmarked) | -31.8
44 | CCC1CCCCN1C(=O)CCn1c(=O)oc2ccccc21 (centres unmarked) | -17.7

Row | Compound | hERG current change (%, negative = inhibition) at 10uM [%]
45 | Nc1ccc2nc(SCC(=O)c3ccccc3)sc2c1 | 9.11
46 | Cc1ccc(Cn2nnnc2CN2CCC(n3nnc4cc(C)ccc43)CC2)cc1 | -65.2
47 | CC(=O)OC1COC(N2CCc3cc([N+](=O)[O-])ccc32)C(OC(C)=O)C1OC(C)=O (centres unmarked) | 2.87
48 | COc1ccc(CN(CCN(C)C)Cc2ccccc2)c(OC)c1.O=C(O)C(=O)O | -46.1
49 | Cn1c(CNc2ccccc2)nc2ccccc21 | 4.27
50 | O=c1[nH]cc(NCCNc2ncc(C(F)(F)F)cc2Cl)c(=O)[nH]1 | 3.6
51 | Cc1ccc(-c2noc(C3CCCN(C(=O)c4ccccc4Br)C3)n2)cc1 (centres unmarked) | 0.00198
52 | COc1ccc(C(=O)NCCCc2nc3ccccc3n2Cc2cc(C)ccc2C)cc1OC | -39.7
53 | O=C(Nc1ccc(CN2CCOCC2)cc1)c1ccc(N2CCCC2)c([N+](=O)[O-])c1 | -21.4
54 | CSc1ncccc1C(=O)OCC(=O)Nc1ccc2c(c1)CCC2 | 9.67
55 | Cc1ccc(CNC(=O)CN2CCN(Cc3ccc(Cl)cc3)C2=O)cc1 | -20.9
56 | N/C(=N\OC(=O)c1ccc([N+](=O)[O-])cc1)c1cccnc1 | -10.7
57 | CC(NC(=O)c1ccc([N+](=O)[O-])cc1[N+](=O)[O-])c1ccc(-c2ccccc2)cc1 (centres unmarked) | -1.64
58 | O=C(CCl)Nc1nc(-c2ccco2)c(-c2ccco2)s1 | -10.1
59 | CCOc1ccc(C(=O)N2CCN(Cc3ccccc3)CC2)cc1 | -69.3
60 | O=C(CCC(=O)N1CCN(S(=O)(=O)c2ccccc2)CC1)NC1CCCc2ccccc21 (centres unmarked) | -13.5
61 | N/C(Cc1ccc(Cl)cc1Cl)=N\OC(=O)Cc1ccccc1 | 7.08
62 | COc1ccccc1N1CCN(Cc2c[nH]c3ccccc23)CC1 | -55.8
63 | O=C1Nc2ccc(F)cc2C12Nc1ccccc1-c1nnc(SCc3ccccc3)nc1O2 (centres unmarked) | -13.2
64 | CSCCC(NC(=O)COc1ccccc1)C(=O)N1CCN(c2ccccc2)CC1 (centres unmarked) | -51.9
65 | Cl.NCCSC1CC(=O)N(c2ccc(F)cc2)C1=O (centres unmarked) | 17
66 | Cc1ccc(NS(=O)(=O)c2ccc3[nH]c(=O)[nH]c3c2)cc1 | 21

Row | Compound | hERG current change (%, negative = inhibition) at 10uM [%]
67 | O=C(CCN1C(=O)[C@@H]2Cc3ccccc3CN2C1=O)N[C@@H](Cc1ccccc1)C(=O)O | 8.75
68 | O=[N+]([O-])c1cccc(N(CC2CO2)S(=O)(=O)c2ccccc2)c1 (centres unmarked) | -5.4
69 | O=C1CC2(CCN(C(=O)COc3ccc(Cl)cc3)CC2)Oc2ccccc21 | -85.8
70 | Cc1sc2nc(CSc3ccccc3)nc(N3CCN(C)CC3)c2c1C | -58.5
71 | COCCN(C(=O)CCCC(=O)Nc1ccccn1)C(C(=O)NC1CCCC1)c1ccc(C)cc1 (centres unmarked) | -5.66
72 | Cc1ccc(-c2ccc(/C=N/NC(=O)CN3CCCC3)o2)cc1Cl | -90.2
73 | CCOc1ccc(C(=O)OCC(=O)NCCCc2ccccc2)cc1 | 0.425
74 | Cc1ccn2c(CNCCCn3cccn3)c(C(=O)N3CCCCCC3)nc2c1 | -23.4
75 | COc1ccc(Br)cc1CNCCc1ccc2c(c1)OCO2 | -60.7
76 | CC1CCN(C(=O)c2ccc(-n3cnnn3)cc2)CC1 | -72.1
77 | CC1CCN(C(=O)CC(NC(=O)c2ccccc2Cl)c2ccccc2)CC1 (centres unmarked) | -15.7
78 | COCCCNc1nc(-c2ccc(Cl)cc2)nc2ccccc12 | -1.64
79 | CN(C)/C=N/c1c(C(=O)NCc2ccccc2)nnn1Cc1ccccc1 | -12.2
80 | NC(=O)C1CCN(C(=S)NC2CC3C=CC2C3)CC1 (centres unmarked) | 16.2
81 | CC1CN(CC(=O)Nc2ccc(S(N)(=O)=O)cc2)CC(C)O1 (centres unmarked) | -52
82 | COc1ccc(-n2cc(-c3ccccc3)c3c(NN4CCOCC4)ncnc32)cc1 | -40.6
83 | O=C(CSc1ccccc1)N1CCCC(N2CCN(c3cccc(Cl)c3)CC2)C1 (centres unmarked) | -54.1
84 | COc1ccc(OC)c(/C=N/N2CCN(c3ccc(Cl)cc3)CC2)c1 | 8.58
85 | Cc1ccc(C)c(N2CCN(S(=O)(=O)c3csc(C(N)=O)c3)CC2)c1 | -8.27
86 | Cc1cccc(C)c1NC(=O)NNC(=O)c1cc(C(C)(C)C)nn1Cc1ccccc1 | 0.818
